Results filed as inconclusive are left out. Where a call stands in place of a potency, no number is given. Active and inactive are the calls of the source. The call rests on the fitted dose curve; in most records, active means well fitted cell-killing curve with a large enough effect in the repeat runs; inconclusive means weak or mixed curves, or effect the other way; inactive means flat fitted curve, though single readings scatter.
assay: qHTS assay to identify small molecule antagonists of the estrogen receptor alpha (ER-alpha) signaling pathway using the BG1 cell line in the presence of 0.1 nM 17-beta-estradiol - cell viability counter screen (AID 1259241); settings: VM7Luc4E2 (BG1) viability, CellTiter-Fluor protease, 22 h, 0.1 nM estradiol agonist added; series mostly up to 92.4 µM; further: nearly all actives have a fitted effect of over 40% in size
Description: National Center for Advancing Translational Sciences [NCATS]
NIH Chemical Genomics Center [NCGC]
U.S. Environmental Protection Agency [EPA]
National Institutes of Environmental Health Sciences [NIEHS]
National Toxicology Program [NTP]
U.S. Food and Drug Administration [FDA]
Estrogen receptor (ER), a member of the nuclear hormone receptor plays an important role in development, metabolic homeostasis and reproduction. Two subtypes of ER, ER-alpha and ER-beta, have similar expression patterns with some uniqueness in both types. Endocrine disrupting chemicals (EDCs) and their interactions with steroid hormone receptors like ER causes disruption of normal endocrine function. Therefore, it is important to understand the effect of environmental chemicals in ER signaling pathway. For identifying ER antagonists, VM7Luc4E2 cell line was used to screen against Tox21 compound libraries.
VM7Luc4E2 cell line (provided by Denison MS, University of California) endogenously express full-length ER-alpha and is stably transfected with a plasmid containing four estrogen responsive elements (ERE) upstream of a luciferase reporter gene. The current screening for identification of ER-alpha inhibitors against Tox21 compound libraries used lower concentration (0.1 nM) of 17beta-Estradiol as a stimulator. The cytotoxicity of the Tox21 compound libraries against VM7Luc4E2 cell line was tested by measuring live-cell protease activity using CellTiter-Fluor assay in the same wells.
Tox21 Assay Protocol Summary:
VM7Luc4E2 cells were cultured in phenol red free assay medium containing 10% charcoal stripped FBS for 5 days prior to the assay. The cells were dispensed at 4,000 cells/well in 4 uL of assay medium into white wall/solid-bottom 1536-well plates (Corning Life Sciences, Corning, NY) using a Multidrop Combi (ThermoFisher Scientific, Waltham, MA) dispenser. After the assay plates were incubated at 37C and 5% CO2 for 24 hr, 23 nL of compounds dissolved in DMSO, positive controls or DMSO only was transferred to the assay plates by a Pintool station (Kalypsys, San Diego, CA). The transfer of compounds was followed by the addition of 1 uL of 0.1 nM (final concentration) agonist (17beta-Estradiol)/assay medium using a Flying Reagent Dispenser (FRD, Aurora Discovery, San Diego, CA). The plates were incubated at 37C and 5% CO2 for 22 hr. For cytotoxicity assay, 1 uL of CellTiter-Fluor reagent (Promega Corporation, Madison, WI) was added to each well using the FRD and after 30 min incubation at 37C and 5% CO2, The fluorescence intensity was measured using ViewLux plate reader (PerkinElmer, Shelton, CT).

SMILES	Potency
C[Si](C)(C)O[Si](C)(C)O[Si](C)(C)C	inactive
OCCCO	inactive
CCCCOC(=O)C(C)Oc1ccc(Oc2ccc(C(F)(F)F)cn2)cc1 (stereo not given)	inactive
O=Cc1ccc([N+](=O)[O-])cc1	inactive
CCCCCCCCC(=O)OCC(C)OC(=O)CCCCCCCC (stereo not given)	inactive
CCCCCCCCCC(C)C=O (stereo not given)	inactive
CCc1c(C)[nH]c2c1C(=O)C(CN1CCOCC1)CC2 (stereo not given)	inactive
O=C(OC1C[C@H]2CC[C@@H](C1)[N+]21CCCC1)C(O)(c1ccccc1)c1ccccc1 (stereo not given in full)	inactive
O=C(c1ccco1)N1CCNCC1	inactive
CC(C)(O)C(=O)O	inactive
NCCOCCOCCN	inactive
CCOc1ccc(NC(C)=O)cc1N	inactive
CC(=O)OCC(=O)[C@@]1(O)CC[C@H]2[C@@H]3CCC4=CC(=O)C=C[C@]4(C)[C@@]3(F)[C@@H](O)C[C@@]21C	inactive
C=C[Si](OCC)(OCC)OCC	inactive
Clc1cc(Cl)c2c(c1)N=C1CCCCCN1C2	inactive
CCCCCCCCCCCCCCCCC(=O)O	inactive
CCCCCCCCNC	inactive
Cc1c(Cl)cccc1Nc1ccccc1C(=O)O	inactive
O=C(c1ccc(Cl)cc1)c1ccc(Cl)cc1	inactive
CCCC(=O)OCCC(C)C	inactive

SMILES	Potency
Nc1cccc2c(=O)[nH][nH]c(=O)c12	inactive
CCCCCCCCS	inactive
CCCCCO	inactive
CCCc1nc(C)c2c(=O)[nH]c(-c3cc(S(=O)(=O)N4CCN(CC)CC4)ccc3OCC)nn12	inactive
Clc1nc2ccccc2nc1Cl	inactive
CCCCCCCCCCCC(=O)OCC	inactive
O=C(NC1CCN(CCc2c[nH]c3ccccc23)CC1)c1ccccc1	inactive
CC(=O)S[C@H](C(=O)N[C@H]1Cc2ccccc2[C@H]2CCC[C@@H](C(=O)O)N2C1=O)C(C)C	inactive
CC(C)(C(=O)O)c1ccc(C(O)CCCN2CCC(C(O)(c3ccccc3)c3ccccc3)CC2)cc1 (stereo not given)	inactive
Clc1ccccc1-c1nc(-c2ccncc2)no1	inactive
CC(C)CCCCCCCOC(=O)c1ccc(C(=O)OCCCCCCCC(C)C)c(C(=O)OCCCCCCCC(C)C)c1	inactive
CC1(COc2ccc(CC3SC(=O)NC3=O)cc2)CCCCC1 (stereo not given)	inactive
C[C@]12CCC(=O)C=C1[C@@H]1C[C@@H]1[C@H]1[C@@H]3[C@@H]4C[C@@H]4[C@@]4(CCC(=O)O4)[C@@]3(C)CC[C@@H]12	inactive
O=C(N[C@@H](Cc1ccccc1)[C@@H](O)C(=O)N1C[C@@H](O)[C@@H](O)C1)c1cc2cc(Cl)ccc2[nH]1	inactive
CC(CC(C#N)(c1ccccc1)C(C)C)N(C)C (stereo not given)	inactive
CCCCOc1ccc(N)cc1	inactive
CC1(C)C(=O)NC(=O)N1CO	inactive
Cc1ccc(NC=O)c(C)c1	inactive
CCCOC(C)=O	inactive
CC/C=C\CCO	inactive
